Test results: PubChem BioAssay (Tox21)
Several values for one entry are separate records, joined by “and”; a condition that tells them apart may be missing. Identical values can stand only once. Inconclusive results are not listed. Activity calls are given as the source filed them. Unless noted, calls follow the shape of the dose curve; as a rule, active = well fitted curve in the direction sought with a large enough effect in the repeat runs; inconclusive = weak or mixed curves; inactive = no such curve, though single readings can be large; an effect the other way counts as inactive or inconclusive.

Key:
[1] = target: Nuclear receptor subfamily 1 group I member 3 (Homo sapiens) (UniProt Q14994); test: qHTS assay to identify small molecule agonists of the constitutive androstane receptor (CAR) signaling pathway (AID 1224839);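 also: HepG2 cells stably carrying human CAR and a CYP2B6 luciferase reporter; % is scaled to controls: 0 for no effect and ±100 for the full control effect; nearly all actives have a fitted effect of over 15% in size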
Chain of Nuclear receptor subfamily 1 group I member 3 (Homo sapiens) (Q14994 whole entry, looked up): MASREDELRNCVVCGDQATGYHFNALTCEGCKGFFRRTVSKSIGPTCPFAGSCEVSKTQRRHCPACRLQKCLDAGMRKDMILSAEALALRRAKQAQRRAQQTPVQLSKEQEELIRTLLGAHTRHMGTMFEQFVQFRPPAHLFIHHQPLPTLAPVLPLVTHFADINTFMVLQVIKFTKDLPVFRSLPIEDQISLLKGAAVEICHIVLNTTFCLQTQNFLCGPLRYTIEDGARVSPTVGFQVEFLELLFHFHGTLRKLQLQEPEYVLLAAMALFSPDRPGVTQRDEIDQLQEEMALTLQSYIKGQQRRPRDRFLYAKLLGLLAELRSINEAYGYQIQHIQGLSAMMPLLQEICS
Method in brief: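 HepG2 cells stably expressing hCAR and a CYP2B6-2.2kb luciferase reporter were treated with compounds at 15 concentrations plus 0.75 uM PK11195 (final) for 24 h at 37 C; luminescence was read after ONE-Glo addition.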

[2] = qHTS assay to identify small molecule agonists of the hypoxia (HIF-1) signaling pathway - cell viability counter screen (AID 1224844; calls by dose curve; also: nearly all actives have a fitted effect of over 50% in size; also: potency is read from the fitted curve at half-maximal effect; as to activity change, negative = cytotoxicity: % is scaled to controls: 0 for no effect and ±100 for the full control effect)
Method in brief: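 In this counter screen, HRE-bla ME-180 cell viability after 17 hrs of compound exposure at 37C was read by CellTiter-Glo luminescence, multiplexed with the beta-lactamase reporter measurement.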

[3] = qHTS assay to identify small molecule agonists of the hypoxia (HIF-1) signaling pathway (AID 1224846; active = well fitted activation curve with a large enough effect in the signal ratio in the repeat runs, not every such curve was filed as active; the % refers to the signal ratio; also: % is scaled to controls: 0 for no effect and ±100 for the full control effect)
Method in brief: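 ME-180 HRE-bla reporter cells; compounds in DMSO, 17 h at 37C; read-out beta-lactamase via CCF4-AM FRET.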

[4] = qHTS RealTime-Glo MT Cell Viability Assay in HepG2 cells - 24 hour (AID 1224867); also: % is scaled to controls: 0 for no effect and ±100 for the full control effect; nearly all actives have a fitted effect of over 50% in size
Method in brief: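 qHTS, HepG2, 600 cells/well, RealTime-Glo (NanoLuc + prosubstrate) added with cells; 5 h preincubation; DMSO compound addition; 37 C; luminescence at 0/8/16/24/32/40 h.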

[5] = qHTS RealTime-Glo MT Cell Viability Assay in HEK293 cells - 32 hour (AID 1224868); also: nearly all actives have a fitted effect of over 50% in size; also: potency is read from the fitted curve at half-maximal effect; as to activity change, negative = cytotoxic: top concentration of the series differs between compounds; % is scaled to controls: 0 for no effect and ±100 for the full control effect
Method in brief: (§1)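 Assay medium contained NanoLuc luciferase plus cell-permeant prosubstrate, added with HEK293 cells at 600 cells/well. After 5 h at 37 C/5% CO2 compounds were added; plates stayed at 37 C for 40 h with serial luminescence reads.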

[6] = A CellTox Green Cytotoxicity Assay to monitor cytotoxicity in HEK293 cells - 0 hour (AID 1224869); also: % is scaled to controls: 0 for no effect and ±100 for the full control effect; nearly all actives have a fitted effect of over 50% in size
Method in brief: (§2)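 Real-time, in one plate: 600 HEK293 cells/well with dead-cell DNA dye, pinned compound after 5 h, 37 C incubation over 40 h; viable cells give no appreciable fluorescence.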

[7] = qHTS RealTime-Glo MT Cell Viability Assay in HepG2 cells - 40 hour (AID 1224870); also: nearly all actives have a fitted effect of over 50% in size; also: potency is read from the fitted curve at half-maximal effect
Method in brief: (§3)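 HepG2 cells mixed with RealTime-Glo MT reagents (NanoLuc plus cell-permeant prosubstrate) were seeded at 600 cells/well, incubated 5 h at 37 C/5% CO2, then pinned with compounds in DMSO; nonlytic luminescence tracked viability during 40 h treatment.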

[8] = qHTS RealTime-Glo MT Cell Viability Assay in HEK293 cells - 16 hour (AID 1224872); also: nearly all actives have a fitted effect of over 50% in size; also: potency is read from the fitted curve at half-maximal effect
Method in brief: as §1

[9] = qHTS RealTime-Glo MT Cell Viability Assay in HepG2 cells - 8 hour (AID 1224873); also: % is scaled to controls: 0 for no effect and ±100 for the full control effect; nearly all actives have a fitted effect of over 55% in size
Method in brief: as §3

[10] = qHTS assay to identify small molecule agonists of the estrogen related receptor signaling pathway with the pleiotropic PPARgamma coactivator (PGC) from Tox21 10K library (AID 1224842); also: % is scaled to controls: 0 for no effect and ±100 for the full control effect; nearly all actives have a fitted effect of over 15% in size
Method in brief: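 PGC/ERR reporter cells (NTP line) were seeded 2,000 per well, rested 6 h at 37 C/5% CO2, then pin-dosed with compounds in DMSO for 18 h at 37 C; luciferase read by One-Glo luminescence after 30 min at room temperature.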

[11] = target: Thyrotropin receptor (Homo sapiens) (UniProt P16473); test: qHTS assay to identify small molecule agonists of the thyroid stimulating hormone receptor (TSHR) signaling pathway (AID 1224843; calls by dose curve; also: % is scaled to controls: 0 for no effect and ±100 for the full control effect; nearly all actives have a fitted effect of over 45% in size)
Chain of Thyrotropin receptor (Homo sapiens) (P16473 whole entry, looked up): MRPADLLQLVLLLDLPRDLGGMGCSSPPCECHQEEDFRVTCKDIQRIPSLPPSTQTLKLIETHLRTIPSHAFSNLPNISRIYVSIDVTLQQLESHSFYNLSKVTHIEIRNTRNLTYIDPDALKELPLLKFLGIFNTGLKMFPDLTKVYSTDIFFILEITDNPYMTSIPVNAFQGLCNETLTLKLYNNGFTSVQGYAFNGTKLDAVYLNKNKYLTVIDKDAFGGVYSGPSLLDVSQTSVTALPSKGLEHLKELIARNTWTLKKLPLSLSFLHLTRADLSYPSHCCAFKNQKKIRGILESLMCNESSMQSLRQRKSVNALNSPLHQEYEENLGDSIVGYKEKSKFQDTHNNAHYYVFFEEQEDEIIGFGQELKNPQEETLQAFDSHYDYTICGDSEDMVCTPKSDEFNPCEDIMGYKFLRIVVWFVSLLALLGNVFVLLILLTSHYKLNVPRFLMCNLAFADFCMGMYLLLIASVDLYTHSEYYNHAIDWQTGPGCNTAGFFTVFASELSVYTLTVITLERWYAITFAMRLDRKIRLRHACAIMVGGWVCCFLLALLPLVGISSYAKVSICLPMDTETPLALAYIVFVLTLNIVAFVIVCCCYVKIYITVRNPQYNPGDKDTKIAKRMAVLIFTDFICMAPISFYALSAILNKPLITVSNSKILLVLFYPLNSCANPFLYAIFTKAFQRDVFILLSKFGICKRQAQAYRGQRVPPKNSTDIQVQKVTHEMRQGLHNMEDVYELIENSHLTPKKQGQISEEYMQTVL
Method in brief: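 Using 15 concentrations per compound in triplicate, cAMP production was monitored in TSHR-HEK293 cells after 30 min compound incubation at RT; HTRF reagents followed, with fluorescence intensity recorded after 1 h.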

[12] = qHTS assay to identify small molecule antagonists of the estrogen related receptor (ERR) signaling pathway from Tox21 library (AID 1224848); also: nearly all actives have a fitted effect of over 50% in size; also: potency is read from the fitted curve at half-maximal effect
Method in brief: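 Tox21 10K compounds in DMSO tested for ERR pathway antagonism in NTP's ERR cell line; 18 h, 37 C exposure; ONE-Glo luminescence.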

[13] = qHTS assay to identify small molecule agonists of the estrogen related receptor (ERR) signaling pathway from Tox21 library (AID 1224849; calls by dose curve; also: % is scaled to controls: 0 for no effect and ±100 for the full control effect; nearly all actives have a fitted effect of over 15% in size); details: ERR reporter cell line, ONE-Glo luciferase, 18 h; at 92.4 µM (top of the series) unless noted
Method in brief: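 Luciferase activity in ERR pathway reporter cells served as the agonist readout; exposure lasted 18 h at 37 C, with ONE-Glo detection after 30 min at room temperature.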

[14] = A CellTox Green Cytotoxicity Assay to monitor cytotoxicity in HEK293 cells - 40 hour (AID 1224871); also: nearly all actives have a fitted effect of over 45% in size; also: potency is read from the fitted curve at half-maximal effect
Method in brief: as §2

[15] = qHTS assay to identify small molecule antagonists of the estrogen related receptor signaling pathway with the pleiotropic PPARgamma coactivator (PGC) from Tox21 10K library - cell viability counter screen (AID 1224840; active = well fitted cell-killing curve with a large enough effect in the repeat runs, not every such curve was filed as active; also: % is scaled to controls: 0 for no effect and ±100 for the full control effect; nearly all actives have a fitted effect of over 40% in size)
Method in brief: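 Readout: fluorescence intensity from CellTiter-Fluor after 30 min at 37 C/5% CO2. Preceded by 17.5 h treatment of PGC/ERR cells with DMSO-dissolved compounds, added 6 h post-seeding.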

[16] = qHTS assay to identify small molecule agonists of H2AX (AID 1224845; active = well fitted activation curve with a large enough effect in the signal ratio in the repeat runs, not every such curve was filed as active; the % refers to the signal ratio; also: % is scaled to controls: 0 for no effect and ±100 for the full control effect)
Method in brief: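 Wild-type CHO-K1 cells plated overnight, then exposed 3 hr at 37C to compounds at 15 concentrations (0.76% DMSO). Lysed, then HTRF anti-pH2AX(S139)-cryptate/anti-H2AX-d2 detection after 24 hr at room temperature; emissions 665 and 620 nm.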

[17] = qHTS assay to identify small molecule agonists of H2AX - cell viability counter screen (AID 1224847; calls by dose curve; also: top concentration of the series differs between compounds; % is scaled to controls: 0 for no effect and ±100 for the full control effect; nearly all actives have a fitted effect of over 30% in size)
Method in brief: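 Wild-type CHO-K1 cells (10% FBS medium) were plated overnight at 37C, exposed to compounds at 15 concentrations for 3 hr at 37C (0.76% DMSO final), and viability was read as CellTiter-Glo luminescence after 30 min at room temperature.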

[18] = qHTS assay to identify small molecule antagonists of the estrogen related receptor signaling pathway with the pleiotropic PPARgamma coactivator (PGC) from Tox21 10K library (AID 1224841; call rule not given here)
Method in brief: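 One-Glo luminescence, measured after half an hour at room temperature, quantified reporter output of PGC/ERR cells. These had been plated at 2,000 per well, incubated 6 h, dosed with compounds in DMSO, then kept 18 h at 37 C.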

C=CC(=C)CCC=C(C)C
inactive: Potency [1] | Potency [2] | outcome [3] | Potency [4] | Potency [5] | Potency [6] | Potency [7] | Potency [8] | Potency [9]

CNC(=O)c1cc(Oc2ccc(NC(=O)Nc3ccc(Cl)c(C(F)(F)F)c3)cc2)ccn1
inactive: Potency [10] | Potency [11] | Potency [2] | activity change, positive = activation [13] -59.1% [at 42.5 µM] | Potency [6] | Potency [14]
active: Potency [12] 8.41 µM | Potency [5] 3.01 µM | Potency [8] 3.01 µM

O=C(O)c1cccc(Cl)n1
inactive: Potency [15] | Potency [11] | Potency [16] | outcome [3] | Potency [17] | Potency [4] | Potency [5] | Potency [7] | Potency [8] | Potency [9]

CCC(=O)CC(C)CC (centres undefined)
inactive: activation [11] 6.29% [at 0.349 µM] | activity change, negative = cytotoxicity [2] 2.65% [at 0.29 µM] | activation (H2AX phosphorylation) [16] 0.83% [at 0.582 µM] | activation [3] 0.22% [at 0.291 µM] | activity change, negative = cytotoxicity [17] -3.23% [at 0.582 µM] | activity change, negative = cytotoxicity [4] -0.146% [at 0.29 µM] | activity change, negative = cytotoxic [5] 3.77% [at 0.29 µM] | cytotoxicity [6] 6.34% [at 0.29 µM] | activity change, negative = cytotoxic [7] -5.05% [at 0.29 µM] | cytotoxicity increase [14] 5.38% [at 0.29 µM] | activity change, negative = cytotoxicity [8] 5.55% [at 0.29 µM] | viability change, negative = cytotoxic [9] 1.82% [at 0.29 µM]

Nc1ccc2cc3ccc(N)cc3nc2c1
inactive: Potency [9]
active: Potency [5] 871 nM and 2.13 µM | Potency [7] 9.52 µM | Potency [14] 43.6 µM and 21.3 µM | Potency [8] 6.16 µM and 9.52 µM

C[C@H]1O[C@@H](O[C@H]2[C@@H](O)C[C@H](O[C@H]3[C@@H](O)C[C@H](O[C@H]4CC[C@@]5(C)[C@H](CC[C@@H]6[C@@H]5C[C@@H](O)[C@]5(C)[C@@H](C7=CC(=O)OC7)CC[C@]65O)C4)O[C@@H]3C)O[C@@H]2C)C[C@H](O)[C@@H]1O
active: Potency [18] 154 nM and 107 nM | Potency [2] 123 nM and 153 nM
inactive: Potency [10] | Potency [12] | Potency [4] | Potency [6] | Potency [7] | Potency [14] | Potency [9]
